Molecules are shown by their SMILES. Active and inactive are the calls of the source. Unless noted, how the calls were made is not given here.

The nature of assay [1]: compounds binding Alexa647 anti-His antibody – biochemical, small-molecule microarray, 635 nm fluorescence, artefact control for SMM control protein annotation, primary screen (AID 1128).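 Further: score merges feature fluorescence with signal-to-noise for each printed compound spot.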 The following applies: higher = more signal.
For assay [2], the system named is Human papillomavirus type 1a E7 protein (residues 1-88). Description: HPV1a E7 small-molecule binders, primary screen, biochemical, small-molecule microarray, residues 1-88, 635 nm (AID 1129). The following applies: small-molecule microarray binding, fluorescence 635 nm; higher = more signal.
Assay [3] deals with Focal adhesion kinase 1 (Homo sapiens) (UniProt Q05397). Description: PTK2 protein binding on printed compound slides – biochemical, small-molecule microarray, 635/667 nm fluorescence, BSA, DTT, primary screen (AID 1130).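 Further: composite of spot emission at 667 nm and signal to noise over triplicate slides.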 The following applies: 635 nm fluorescence, higher = more signal.
In assay [4] the test system is Fibrinogen (Alexa647-labelled). Put plainly: Alexa647-fibrinogen binding to printed small molecules – biochemical, small-molecule microarray, 635/667 nm fluorescence, artefact control for SMM control-protein annotation, profiling panel (AID 1131).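 Further: z-score merges 667 nm fluorescence with per-spot signal-to-noise over triplicate slides.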 The following applies: fibrinogen-A647 binding fluorescence, higher = more signal.
Assay [5] concerns the target Follistatin (Homo sapiens) (UniProt P19883). Description: FST protein binding to printed compounds – biochemical, small-molecule microarray, 635/667 nm fluorescence, primary screen (AID 1132). To be noted: 635 nm fluorescence, higher = more signal.
The target of assay [6] is Fibroblast growth factor 2 (Homo sapiens) (UniProt P09038). Description: basic fibroblast growth factor binding to printed compounds – biochemical, small-molecule microarray, 635/667 nm fluorescence, primary screen (AID 1133). To be noted: FGF2, fluorescence 635/667, higher = more signal.
Assay [7] is described as follows: JC-1 mitochondrial potential readout, lung cancer cells – cell-based, A549, JC-1 fluorescence, basal, 24 h, 100 nL, profiling panel (AID 1138).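 Further: A549 lung adenocarcinoma cells under basal conditions with no added stimulus; test concentration not given here.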 To be noted: higher = more signal.
For assay [8], the system named is Lefty1. Description: Lefty1 protein binding to printed compounds – biochemical, small-molecule microarray, 635/667 nm fluorescence, primary screen (AID 1139). The following applies: fluorescence 635/667, higher = more signal.
The subject of assay [9] is wheat germ agglutinin (Triticum aestivum), Alexa647-labelled. Put plainly: Alexa647-WGA lectin binding to printed small molecules – biochemical, small-molecule microarray, 635/667 nm fluorescence, artefact control for SMM control-protein annotation, profiling panel (AID 1140).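 Further: score merges 667 nm feature emission with signal to noise over triplicate slides.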 The following applies: WGA-A647 binding, 635 nm fluorescence, higher = more signal.
The target in assay [10] is Luciferin 4-monooxygenase (Photinus pyralis) (UniProt P08659). Description: inhibition of purified Photinus pyralis luciferase – biochemical, luminescence, purified enzyme, 2006 set, primary screen (AID 1141).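 Further: cell-free assay with purified firefly luciferase at 100 ng per well in PBS; test concentration not given here.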 To be noted: purified firefly luciferase, SteadyGlo luminescence, 30 min; higher = more signal, called active from +8 up or from −8 down.
Assay [11] concerns Wnt5a (protein binding on small-molecule microarray). Description: small molecules binding Wnt5a protein – biophysical, small-molecule microarray, 635/667 nm fluorescence, primary screen (AID 1142).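 Further: fluorescence read at 667 nm with signal to noise per printed feature.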 To be noted: 635 nm fluorescence, higher = more signal.
A short description of assay [12]: ATP-based viability of Huh7 replicon cells – cell-based, CellTiter-Glo luminescence, basal, 48 h, cytotoxicity control for HCV replication inhibitor project, primary screen (AID 1143).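 Further: Huh7 hepatoma cells carrying a hepatitis C replication reporter with no stimulus; test concentration not given here.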 The following applies: higher = more signal, called active from +8 up or from −8 down.
The nature of assay [13]: Pseudomonas biofilm growth suppression – PAO1 strain, BacTiter-Glo luminescence, LB-PBS, primary screen (AID 1144). To be noted: P. aeruginosa PAO1 biofilm, 12 h, higher = more signal.
Assay [14] can be described thus: basal CRE-LacZ reporter activity in PC12 – cell-based, unstimulated, primary screen (AID 1145). To be noted: no forskolin, luminescence, 4.5 h, higher = more signal, called active from +8 up or from −8 down.
Assay [15] is described as follows: forskolin-driven CRE-LacZ activity in PC12 – cell-based, CRE-LacZ reporter, forskolin-stimulated, primary screen (AID 1146).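 Further: PC12 cells with 6xCRE LacZ reporter stimulated by forskolin 10 µM; beta-galactosidase reporter signal reflecting CREB driven transcription.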 To be noted: luminescence, 4.5 h, higher = more signal, called active from +8 up or from −8 down.
The target in assay [16] is Streptavidin (Streptomyces avidinii) (UniProt P22629). Description: compounds binding control protein streptavidin – biophysical, small-molecule microarray, 635/667 nm fluorescence, artefact control for SMM compound annotation, primary screen (AID 1147).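 Further: signal reflects streptavidin binding to arrayed compounds as a control protein.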 To be noted: higher = more signal.
Assay [17] is described as follows: probe aInhba binding on compound microarray – biochemical, small-molecule microarray, 635/667 nm fluorescence, primary screen (AID 1148).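 Further: score merges 667nm spot fluorescence with signal-to-noise for antibody binding to printed compounds.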 The following applies: higher = more signal.
Assay [18] addresses Torsin-1A (Homo sapiens) (UniProt O14656). Description: TOR1A wild-type binding on microarray – cell lysate, small-molecule microarray, lysate, 635/667 nm, primary screen (AID 1149). The following applies: COS7 hTOR1A-WT lysate, 635 nm fluorescence, higher = more signal.
The target is the same in assay [19]. Put plainly: torsin A mutant lysate binding on microarrays – cell lysate, small-molecule microarray, COS7 lysate, 635/667 nm fluorescence, primary screen (AID 1150).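 Further: score pools 667 nm emission and signal to noise measuring lysate protein binding.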 To be noted: COS7 hTOR1A mutant lysate, 635 nm fluorescence, higher = more signal.
Assay [20] deals with Sonic hedgehog protein (Shh). Put plainly: Sonic hedgehog microarray binding compounds – biochemical, small-molecule microarray, 635/667 nm fluorescence, primary screen (AID 1151).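 Further: Shh protein binding to compounds spotted on small-molecule microarray slides; score combines spot fluorescence intensity with signal-to-noise across triplicate slides.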 To be noted: 635 nm fluorescence, higher = more signal.

Chain of Streptavidin (Streptomyces avidinii) (P22629 whole entry, looked up): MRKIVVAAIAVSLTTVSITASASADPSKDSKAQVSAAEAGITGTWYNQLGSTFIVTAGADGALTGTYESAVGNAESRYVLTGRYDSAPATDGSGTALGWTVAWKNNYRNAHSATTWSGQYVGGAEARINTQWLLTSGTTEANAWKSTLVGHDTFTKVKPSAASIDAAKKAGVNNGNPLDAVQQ
Chain of Follistatin (Homo sapiens) (P19883 whole entry, looked up): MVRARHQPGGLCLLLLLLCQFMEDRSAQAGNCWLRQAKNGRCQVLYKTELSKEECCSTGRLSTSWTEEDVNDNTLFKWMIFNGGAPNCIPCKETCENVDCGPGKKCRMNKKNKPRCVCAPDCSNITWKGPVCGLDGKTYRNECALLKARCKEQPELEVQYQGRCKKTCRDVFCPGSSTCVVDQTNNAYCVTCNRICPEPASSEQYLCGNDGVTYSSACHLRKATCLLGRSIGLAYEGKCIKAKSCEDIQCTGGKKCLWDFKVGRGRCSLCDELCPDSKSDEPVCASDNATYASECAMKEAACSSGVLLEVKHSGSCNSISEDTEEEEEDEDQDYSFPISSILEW
Chain of Fibroblast growth factor 2 (Homo sapiens) (P09038 whole entry, looked up): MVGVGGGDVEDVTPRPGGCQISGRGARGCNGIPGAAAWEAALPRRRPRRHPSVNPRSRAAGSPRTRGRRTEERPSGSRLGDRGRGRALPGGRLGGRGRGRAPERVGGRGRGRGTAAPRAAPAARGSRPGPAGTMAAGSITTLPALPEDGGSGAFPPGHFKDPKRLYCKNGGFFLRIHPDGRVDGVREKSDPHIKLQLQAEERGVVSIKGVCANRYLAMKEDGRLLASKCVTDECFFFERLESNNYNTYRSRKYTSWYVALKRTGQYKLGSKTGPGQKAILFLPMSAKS
Chain of Torsin-1A (Homo sapiens) (O14656 whole entry, looked up): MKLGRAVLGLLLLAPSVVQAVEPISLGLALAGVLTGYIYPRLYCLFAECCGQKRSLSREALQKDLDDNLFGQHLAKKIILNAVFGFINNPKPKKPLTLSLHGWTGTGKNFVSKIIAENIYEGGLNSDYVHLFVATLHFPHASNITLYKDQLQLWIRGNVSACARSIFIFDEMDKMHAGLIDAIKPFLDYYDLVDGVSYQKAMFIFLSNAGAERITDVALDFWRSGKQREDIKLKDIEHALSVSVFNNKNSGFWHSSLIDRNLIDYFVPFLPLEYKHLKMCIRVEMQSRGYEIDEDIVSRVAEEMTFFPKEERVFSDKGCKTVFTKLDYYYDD
Chain of Luciferin 4-monooxygenase (Photinus pyralis) (P08659 whole entry, looked up): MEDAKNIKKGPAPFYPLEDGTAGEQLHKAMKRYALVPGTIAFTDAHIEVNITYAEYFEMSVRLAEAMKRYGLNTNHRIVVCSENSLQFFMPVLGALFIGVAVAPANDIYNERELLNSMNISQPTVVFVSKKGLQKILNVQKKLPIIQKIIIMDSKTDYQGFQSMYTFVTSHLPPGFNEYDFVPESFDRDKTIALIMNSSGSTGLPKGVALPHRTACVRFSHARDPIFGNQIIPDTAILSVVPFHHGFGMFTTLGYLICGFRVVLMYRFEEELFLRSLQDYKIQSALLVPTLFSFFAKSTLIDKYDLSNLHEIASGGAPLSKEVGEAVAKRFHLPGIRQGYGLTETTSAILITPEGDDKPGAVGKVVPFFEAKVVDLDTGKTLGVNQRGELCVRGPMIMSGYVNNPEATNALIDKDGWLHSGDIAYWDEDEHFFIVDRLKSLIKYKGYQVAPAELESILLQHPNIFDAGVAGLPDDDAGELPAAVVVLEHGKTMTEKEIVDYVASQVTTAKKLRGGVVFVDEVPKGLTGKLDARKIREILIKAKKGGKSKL
Chain of Focal adhesion kinase 1 (Homo sapiens) (Q05397 whole entry, looked up): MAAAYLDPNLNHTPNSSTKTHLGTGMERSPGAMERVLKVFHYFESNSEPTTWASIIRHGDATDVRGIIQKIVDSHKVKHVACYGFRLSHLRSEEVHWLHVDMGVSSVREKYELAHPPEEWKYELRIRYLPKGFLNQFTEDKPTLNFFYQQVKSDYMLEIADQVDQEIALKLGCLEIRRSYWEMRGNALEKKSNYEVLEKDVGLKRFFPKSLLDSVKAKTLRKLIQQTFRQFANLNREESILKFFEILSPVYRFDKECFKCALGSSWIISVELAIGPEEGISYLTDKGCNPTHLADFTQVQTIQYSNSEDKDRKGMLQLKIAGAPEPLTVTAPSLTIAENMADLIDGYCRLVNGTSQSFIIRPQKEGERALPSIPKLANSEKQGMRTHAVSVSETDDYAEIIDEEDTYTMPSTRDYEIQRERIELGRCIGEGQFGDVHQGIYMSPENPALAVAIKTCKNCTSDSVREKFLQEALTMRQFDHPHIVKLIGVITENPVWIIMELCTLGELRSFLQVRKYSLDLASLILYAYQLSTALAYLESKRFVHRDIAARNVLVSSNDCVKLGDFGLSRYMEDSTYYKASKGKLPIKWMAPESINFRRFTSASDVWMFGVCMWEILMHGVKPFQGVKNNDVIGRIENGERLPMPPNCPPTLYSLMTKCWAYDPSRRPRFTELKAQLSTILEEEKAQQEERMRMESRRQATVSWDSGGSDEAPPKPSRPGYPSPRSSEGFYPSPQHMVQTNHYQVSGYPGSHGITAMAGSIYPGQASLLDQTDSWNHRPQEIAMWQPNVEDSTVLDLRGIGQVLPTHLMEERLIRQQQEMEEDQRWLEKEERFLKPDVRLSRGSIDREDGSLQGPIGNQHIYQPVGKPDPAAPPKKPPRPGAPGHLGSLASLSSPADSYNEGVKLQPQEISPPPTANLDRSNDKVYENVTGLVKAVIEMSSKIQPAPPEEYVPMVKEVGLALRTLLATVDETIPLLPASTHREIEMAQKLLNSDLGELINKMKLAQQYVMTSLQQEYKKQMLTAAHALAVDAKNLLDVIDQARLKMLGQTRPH

As for `CN(C)CCCNC(=O)[C@@]1(Cc2ccccc2I)c2ccccc2C(=O)N(Cc2ccccc2C(F)(F)F)[C@H]1c1ccc(CO)cc1`, the composite z-score in [1] is 0.984; in [2] it was 0.794; in assay [3], 0.17; in assay [4], 0.836; in assay [5], -0.781; in assay [6] it was -1.16. The composite z-score is -0.406 in assay [8]; -0.203 in assay [9]; -0.753 in assay [11]; 0.154 in assay [16]; -0.162 in assay [17]; -1.08 in assay [18]. The composite z-score in [19] was 0.135; in assay [20] it was -0.678. Further, the z-score in assay [7] is 0.117; in assay [10] it was 0.606 (inactive); in [12] it was -5.77 (inactive); in assay [13], -0.233 (inactive); in [14], 0.351 (inactive); in [15], -0.742 (inactive).
For the molecule `COc1ccc(CCNC(=O)[C@@]2(c3ccc([N+](=O)[O-])cc3)CC(=O)N(CC34CC5CC(CC(C5)C3)C4)[C@@H]2c2ccc(CO)cc2)cc1`, the composite z-score in assay [1] stood at 1.59; in assay [2], 1.17; in [3], 0.397; in [4], 0.347; in assay [5] it was 1.41; in [6], 1.21. In addition, the composite z-score in assay [8] is 0.981; in assay [9] it was -0.037; in assay [11], 0.145; in assay [16], 0.531; in assay [17], 0.327; in assay [18], 0.246. Besides, the composite z-score was determined as 0.388 in [19] and 0.948 in assay [20]. Further, the z-score is -0.483 in assay [7]; 0.41 (inactive) in [10]; -5.75 (inactive) in [12]; -1.36 (inactive) in assay [13]; -0.062 (inactive) in assay [14]; 0.164 (inactive) in assay [15].
Turning to `[N-]=[N+]=NCc1ccccc1C[C@]1(C(=O)O)N=C(c2ccc(OCCCO)cc2)O[C@H]1c1ccccc1`, the composite z-score in assay [1] is 1.29; in assay [2], 1.13; in assay [3], 0.165; in assay [4] it was 0.687; in assay [5] it was 0.0944; in [6], 0.87. In addition, the composite z-score was -1.43 in assay [8]; 1.2 in assay [9]; 0.0352 in assay [11]; 0.807 in [16]; 0.0566 in assay [17]; 1.8 in [18]. Also, the values for the composite z-score in assay [19] and in [20] were 1.99 and -0.474, respectively. In addition, the z-score in assay [7] is 0.0539; in [10], 0.414 (inactive); in [12] it was -0.881 (inactive); in assay [13] it was -0.556 (inactive); in [14] it was -0.79 (inactive); in assay [15], 2.11 (inactive).
Consider `O=C1C2C=CC(C(O)c3cccs3)N(Nc3ccccc3F)C2C(=O)N1c1ccccc1` (stereo not given), for which the composite z-score in assay [1] was 1.29; in assay [2], 1.09; in assay [3], 0.961; in assay [4], 0.916; in [5], 0.414; in [6], -0.282. Besides, the composite z-score in [8] was -0.0918; in assay [9], 0.127; in assay [11], 0.13; in assay [16], 0.295; in [17], -0.159; in assay [18], 0.0473. The composite z-score is 0.605 in assay [19] and -0.573 in [20]. In addition, the z-score in assay [7] was -0.265; in assay [10], 1.71 (inactive); in assay [12], -1.1 (inactive); in assay [13] it was -1.51 (inactive); in assay [14], -0.714 (inactive); in [15] it was -0.198 (inactive).
On to `Cc1ccc(S[C@]2(C(=O)NCc3ccccc3)CC(=O)N(Cc3ccccc3Cl)[C@@H]2c2ccc(CO)cc2I)cc1`, for which the composite z-score in [1] was 2.92; in assay [2], -0.162; in [3] it was -0.0602; in [4], 0.999; in [5], 0.0508; in [6], -0.871. In addition, the composite z-score in [8] was -0.366; in assay [9], 0.947; in [11] it was -0.657; in assay [16], -0.15; in [17] it was -0.0963; in assay [18], -2.03. The figures for the composite z-score in assay [19] and in [20] were -1.65 and 0.262, respectively. Further, the z-score in assay [7] was 0.00439; in [10], 0.831 (inactive); in assay [12], -1.68 (inactive); in assay [13], -1.12 (inactive); in [14], -0.258 (inactive); in assay [15], 1.72 (inactive).

Source of the values: PubChem BioAssay.
